The target in assay [1] is Thyrotropin receptor (Homo sapiens) (UniProt P16473). Nature of the assay: qHTS assay to identify small molecule antagonists of the thyroid stimulating hormone receptor (TSHR) signaling pathway (AID 1259385; calls by dose curve; note: nearly all actives have a fitted effect of over 20% in size). The method in brief:
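TSHR-HEK293 cells (800/well) plated 18 h, then compounds with Ro20-1724 and TSH at 1.5 ng/mL final, 30 min at room temperature. cAMP quantified by HTRF (cAMP-d2/anti-cAMP-cryptate, 1 h); 15 concentrations in triplicate.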

Assay [2] in a line: qHTS assay to identify small molecule agonists of the estrogen receptor alpha (ER-alpha) signaling pathway in the presence of an antagonist - cell viability counter screen (AID 1259386).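 Note: series mostly up to about 92 µM; cells exposed to compounds for 22 h at 37 °C before the viability read; nearly all actives have a fitted effect of over 30% in size.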 The method in brief: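 Cytotoxicity was measured in parallel with the ERE-luciferase agonist screen, in the same wells. The cells were VM7Luc4E2, which endogenously express ER-alpha, and treatment was with compounds plus 10.0nM ICI-182,780 for 22hr.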

Assay [3] has as its target Progesterone receptor (Homo sapiens) (UniProt P06401). As to the kind of experiment: qHTS assay to identify small molecule agonists of the progesterone receptor (PR) signaling pathway (AID 1346784; calls by dose curve; note: nearly all actives have a fitted effect of over 30% in size). The method in brief: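 PR-UAS-bla HEK 293T cells carrying a UAS-driven beta-lactamase reporter were seeded in medium with 2% charcoal-stripped FBS, preincubated 6 hr at 37C, then exposed to compounds in DMSO for 16 hr; agonism was read by LiveBLAzer B/G FRET fluorescence.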

Assay [4] has the same target. Nature of the assay: qHTS assay to identify small molecule antagonists of the progesterone receptor (PR) signaling pathway (AID 1346795; active = well fitted inhibition curve with a large enough effect in the signal ratio in the repeat runs, not every such curve was filed as active; the % refers to the signal ratio; note: potency is the fitted concentration of half-maximal effect). The method in brief:
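PR-UAS-bla HEK293T cells carrying a UAS-driven beta-lactamase reporter were plated in medium with 2% charcoal-stripped FBS and rested 6 hr at 37C. Compounds were added with 1 nM R5020 (final) for 16 hr, then FRET substrate loaded 2 hr at room temperature.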

The nature of assay [5]: qHTS assay to identify small molecule agonists of the TGF-beta/Smad signaling pathway - cell viability counter screen (AID 1346829). Note: top concentration of the series differs between compounds; nearly all actives have a fitted effect of over 45% in size. The method, boiled down: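 Tox21 qHTS format: SBE-bla HEK 293T cells treated with DMSO-dissolved compounds for 5 hr; CellTiter-Glo luminescence after 30 min at room temperature.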
Assay [6] in a line: qHTS assay to identify small molecule agonists of the TGF-beta/Smad signaling pathway (AID 1346859; active = well fitted activation curve with a large enough effect in the signal ratio in the repeat runs, not every such curve was filed as active; the % refers to the signal ratio; note: series mostly up to about 77 µM). The method in brief: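 HEK 293T cells stably carrying a beta-lactamase reporter driven by the Smad binding element were seeded overnight, exposed to DMSO-dissolved compounds for 5 hr at 37 C, 5% CO2, then loaded with FRET substrate for 2 hr at room temperature.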
The nature of assay [7]: Caspase-3/7 induction in HepG2 cells by small molecules, qHTS assay (AID 1346978). Note: nearly all actives have a fitted effect of over 15% in size. The method, boiled down: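 Wild-type HepG2 cells, 2,000/well, settled 5 hr at 37 C and 5% CO2, then compound-treated for 17 hr; caspase-3/7 activity read by luminescent Caspase-Glo 3/7 after 30 min at room temperature.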
Assay [8] can be described thus: Caspase-3/7 induction in CHO-K1 cells by small molecules, qHTS assay (AID 1346980). Note: nearly all actives have a fitted effect of over 15% in size. Note: potency is the fitted concentration of half-maximal effect. The method, boiled down:
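Wild-type CHO-K1 cells exposed to compounds for 17hr at 37 C, 5% CO2. Caspase-3/7 activity then measured by Caspase-Glo 3/7 luminescence after 30min at room temperature.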

For assay [9], the target named is Nuclear receptor subfamily 1 group I member 2 (Homo sapiens) (UniProt O75469). Nature of the assay: Human pregnane X receptor (PXR) small molecule agonists, qHTS assay (AID 1346982). Note: nearly all actives have a fitted effect of over 35% in size. Note: potency is the fitted concentration of half-maximal effect. The method in brief:
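Cells: HepG2 stably carrying PXR-Luc. Medium held 5% charcoal-stripped FBS. Compounds in DMSO added after 5 hr plating, incubated 24 hr, then luminescence quantified with ONE-Glo.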

Assay [10] deals with Nuclear receptor subfamily 1 group I member 2 (Rattus norvegicus) (UniProt Q9R1A7). As to the kind of experiment: Rat pregnane X receptor (rPXR) activation by small molecules, qHTS assay (AID 1346983). Note: nearly all actives have a fitted effect of over 20% in size. Particulars: rPXR luciferase reporter cells, One-Glo luminescence, 24 h; max activation: hits give high values. The method, boiled down: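 Cell-based rPXR activation assay: rPXR cells, 2,000 per well, rested 5hr at 37 C, then exposed to compounds in DMSO for 24 hr at 37 C. Luciferase activity read by One-Glo luminescence after 30 min at room temperature.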

The target of assay [11] is Nuclear receptor subfamily 1 group I member 2 (Homo sapiens) (UniProt O75469). As to the kind of experiment: CYP3A4 induction through human pregnane X receptor (PXR) by small molecules, qHTS assay (AID 1346984). Note: nearly all actives have a fitted effect of over 40% in size. Note: potency is the fitted concentration of half-maximal effect. The method, boiled down:
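Quantitative HTS in DPX-2 cells, i.e. HepG2 transfected with PXR response element and CYP3A4-promoter luciferase. Compounds in DMSO incubated 24hr at 37C; then P450-Glo CYP3A4 substrate, 3uM final, 3hr; One-Glo luminescence.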

Assay [12] has the same target. As to the kind of experiment: Human pregnane X receptor (PXR) activation by small molecules, qHTS assay (AID 1346985). Note: nearly all actives have a fitted effect of over 40% in size. Note: potency is the fitted concentration of half-maximal effect. The method, boiled down:
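DPX-2 cells (HepG2 co-transfected with a PXR response element and a CYP3A4-promoter luciferase construct) were seeded at 2,000 per well, rested 5 hr at 37C, then exposed to DMSO-dissolved compounds for 24 hr. Activation was read as luciferase luminescence.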

A short description of assay [13]: qHTS assay to identify small molecule agonists of the progesterone receptor (PR) signaling pathway - cell viability counter screen (AID 1346799; calls by dose curve; note: nearly all actives have a fitted effect of over 45% in size). The method in brief: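 PR-UAS-bla HEK293T cells, 3,000 per well in medium with 2% charcoal-stripped FBS, were preincubated 6 hr at 37C, then exposed to compounds for 16 hr; viability was read as CellTiter-Glo luminescence after 30 min at room temperature.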

In assay [14] the target is Thyrotropin-releasing hormone receptor (Homo sapiens) (UniProt P34981). As to the kind of experiment: qHTS assay to identify small molecule antagonists of the thyrotropin-releasing hormone receptor (TRHR) signaling pathway (AID 1346877; active = well fitted inhibition curve with a large enough effect in the repeat runs, not every such curve was filed as active; note: series mostly up to about 51 µM). The method, boiled down:
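Antagonism is measured as suppression of the calcium response to 1 nM TRH in TRHR-HEK293 cells that have been dye-loaded for 2 h at 37 °C after overnight plating. Each compound is tested at 15 concentrations in triplicate.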

The target is the same in assay [15]. As to the kind of experiment: qHTS assay to identify small molecule agonists of the thyrotropin-releasing hormone receptor (TRHR) signaling pathway (AID 1346891; calls by dose curve; note: series mostly up to about 58 µM). The method in brief: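 TRHR-expressing HEK293 cells were plated 18 h at 37 °C/5% CO2, loaded with calcium dye 2 h at 37 °C, then given compound in DMSO; fluorescence was read kinetically for 3 min at 1 s intervals.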

The nature of assay [16]: Caspase-3/7 induction in CHO-K1 cells by small molecules, qHTS cell viability counter screen (AID 1346979). Note: nearly all actives have a fitted effect of over 35% in size. Note: potency is the fitted concentration of half-maximal effect. The method, boiled down:
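Wild-type CHO-K1 cells were seeded at 1,500 per well, rested 5hr at 37 C, then exposed to compounds in DMSO. After 16hr, CellTiter-Fluor reagent was added and fluorescence read 1hr later as the viability measure.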

The nature of assay [17]: Caspase-3/7 induction in HepG2 cells by small molecules, qHTS cell viability counter screen (AID 1346981). Note: series mostly up to about 92 µM; nearly all actives have a fitted effect of over 30% in size. The method, boiled down: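 Cell viability is measured as a cytotoxicity counter screen alongside the Caspase-Glo 3/7 readout in identical wells. Wild-type HepG2 cells are treated with test compounds for 16 hr at 37 C before CellTiter-Fluor addition and a 1-hr incubation.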

Assay [18] can be described thus: qHTS assay to identify small molecule antagonists of the TGF-beta/Smad signaling pathway - cell viability counter screen (AID 1346824). Note: nearly all actives have a fitted effect of over 50% in size. The method in brief: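 SBE-bla HEK 293T cells, incubated overnight, then compound plus 0.25 ng/mL TGF-beta1 (stock added) for 5 hr at 37 C. Viability was read in the same wells by CellTiter-Glo luminescence after 30 min at room temperature.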

A short description of assay [19]: qHTS assay to identify small molecule antagonists of the progesterone receptor (PR) signaling pathway - cell viability counter screen (AID 1346798). Note: series mostly up to about 92 µM; nearly all actives have a fitted effect of over 50% in size. The method in brief:
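PR-UAS-bla HEK293T cells in medium with 2% charcoal-stripped FBS were treated with compounds plus R5020 for 16 hr at 37C. Cell viability was then read by CellTiter-Glo luminescence after 30 min at room temperature in the same wells.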

A short description of assay [20]: Human pregnane X receptor (PXR) small molecule agonists, qHTS cell viability counter screen (AID 1346977). Note: nearly all actives have a fitted effect of over 50% in size. The method, boiled down:
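PXR-Luc HepG2 cells in medium with 5% charcoal-stripped FBS were pre-incubated 5hr, then exposed to compounds for 24hr at 37C. Viability was read in the same wells by CellTiter-Fluor fluorescence, reagent added after 23hr with a 1hr incubation.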

SMILES strings stand for the structures. Unmarked numbers belong to inactive results. Records with an inconclusive call do not appear. Activity calls are given as the source filed them. Unless noted, calls come from the whole dose curve; as a rule, active = well fitted curve in the direction sought with a large enough effect in the repeat runs; inconclusive = weak or mixed curves; inactive = no such curve, though single readings can be large; an effect the other way counts as inactive or inconclusive.
% is set by controls: 0 for no effect and ±100 for the full control effect.

Sequence of Thyrotropin-releasing hormone receptor (Homo sapiens) (P34981 whole entry, looked up): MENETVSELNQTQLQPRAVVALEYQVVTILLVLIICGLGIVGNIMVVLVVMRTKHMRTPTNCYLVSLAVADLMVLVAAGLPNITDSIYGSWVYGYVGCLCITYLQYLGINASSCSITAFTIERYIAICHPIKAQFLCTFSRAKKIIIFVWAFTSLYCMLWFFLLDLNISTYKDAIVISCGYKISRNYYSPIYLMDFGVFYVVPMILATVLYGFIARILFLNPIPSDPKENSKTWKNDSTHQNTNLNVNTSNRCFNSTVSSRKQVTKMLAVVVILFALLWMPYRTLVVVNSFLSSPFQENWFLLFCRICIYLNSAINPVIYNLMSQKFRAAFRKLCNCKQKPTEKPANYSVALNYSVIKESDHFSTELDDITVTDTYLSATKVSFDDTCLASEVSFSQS
Sequence of Thyrotropin receptor (Homo sapiens) (P16473 whole entry, looked up): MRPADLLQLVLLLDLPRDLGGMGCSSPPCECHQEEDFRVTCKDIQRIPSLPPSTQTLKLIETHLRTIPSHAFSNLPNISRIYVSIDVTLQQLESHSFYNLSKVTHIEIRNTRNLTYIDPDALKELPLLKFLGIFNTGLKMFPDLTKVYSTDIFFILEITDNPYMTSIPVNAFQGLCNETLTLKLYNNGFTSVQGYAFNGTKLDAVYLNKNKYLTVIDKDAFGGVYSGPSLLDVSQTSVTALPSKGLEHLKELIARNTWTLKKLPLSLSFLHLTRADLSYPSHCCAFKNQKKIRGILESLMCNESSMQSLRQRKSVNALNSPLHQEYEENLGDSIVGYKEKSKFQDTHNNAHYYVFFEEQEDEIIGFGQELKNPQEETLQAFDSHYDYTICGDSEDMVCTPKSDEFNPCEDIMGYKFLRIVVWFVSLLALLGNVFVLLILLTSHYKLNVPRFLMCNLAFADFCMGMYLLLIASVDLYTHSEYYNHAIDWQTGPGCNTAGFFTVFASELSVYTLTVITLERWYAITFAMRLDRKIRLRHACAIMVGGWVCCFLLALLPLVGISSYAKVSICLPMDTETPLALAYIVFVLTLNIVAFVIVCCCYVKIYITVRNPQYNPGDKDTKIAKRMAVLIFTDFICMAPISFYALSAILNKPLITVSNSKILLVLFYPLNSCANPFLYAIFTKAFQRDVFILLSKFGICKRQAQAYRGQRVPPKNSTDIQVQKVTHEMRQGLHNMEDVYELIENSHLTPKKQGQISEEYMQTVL
Sequence of Nuclear receptor subfamily 1 group I member 2 (Rattus norvegicus) (Q9R1A7 whole entry, looked up): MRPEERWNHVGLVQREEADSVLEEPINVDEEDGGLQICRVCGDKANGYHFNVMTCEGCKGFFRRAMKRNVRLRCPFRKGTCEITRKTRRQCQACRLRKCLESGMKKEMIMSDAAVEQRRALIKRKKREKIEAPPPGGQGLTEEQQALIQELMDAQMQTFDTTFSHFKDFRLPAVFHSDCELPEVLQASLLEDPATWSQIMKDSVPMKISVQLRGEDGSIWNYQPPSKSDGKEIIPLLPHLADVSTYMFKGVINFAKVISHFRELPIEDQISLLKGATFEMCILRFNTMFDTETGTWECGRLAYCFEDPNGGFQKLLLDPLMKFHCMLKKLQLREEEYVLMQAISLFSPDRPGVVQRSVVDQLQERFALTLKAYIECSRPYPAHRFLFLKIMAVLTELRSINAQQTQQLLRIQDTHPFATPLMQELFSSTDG
Sequence of Progesterone receptor (Homo sapiens) (P06401 whole entry, looked up): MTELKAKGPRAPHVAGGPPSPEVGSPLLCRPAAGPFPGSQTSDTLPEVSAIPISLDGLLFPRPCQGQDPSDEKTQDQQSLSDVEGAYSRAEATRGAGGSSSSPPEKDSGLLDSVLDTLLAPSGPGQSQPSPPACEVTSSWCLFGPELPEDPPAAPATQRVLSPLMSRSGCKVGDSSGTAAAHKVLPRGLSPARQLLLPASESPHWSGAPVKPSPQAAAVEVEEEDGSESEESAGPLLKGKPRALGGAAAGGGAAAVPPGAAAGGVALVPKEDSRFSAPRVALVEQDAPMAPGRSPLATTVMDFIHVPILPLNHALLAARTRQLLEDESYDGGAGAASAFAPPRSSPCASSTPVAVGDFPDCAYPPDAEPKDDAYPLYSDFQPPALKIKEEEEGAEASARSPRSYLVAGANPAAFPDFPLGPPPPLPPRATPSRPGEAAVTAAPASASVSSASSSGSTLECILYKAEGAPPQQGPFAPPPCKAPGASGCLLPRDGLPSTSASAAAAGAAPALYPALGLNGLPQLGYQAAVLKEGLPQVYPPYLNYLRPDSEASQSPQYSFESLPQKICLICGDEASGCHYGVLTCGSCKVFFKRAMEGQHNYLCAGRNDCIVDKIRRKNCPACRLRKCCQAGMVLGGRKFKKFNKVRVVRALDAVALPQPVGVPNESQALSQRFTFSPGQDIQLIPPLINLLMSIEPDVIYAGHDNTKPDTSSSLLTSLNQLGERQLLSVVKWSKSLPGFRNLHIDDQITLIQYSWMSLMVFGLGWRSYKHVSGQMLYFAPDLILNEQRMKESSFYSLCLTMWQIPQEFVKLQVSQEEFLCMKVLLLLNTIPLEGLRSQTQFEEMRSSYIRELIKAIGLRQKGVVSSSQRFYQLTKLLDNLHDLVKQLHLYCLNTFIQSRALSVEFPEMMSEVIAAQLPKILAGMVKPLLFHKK
Sequence of Nuclear receptor subfamily 1 group I member 2 (Homo sapiens) (O75469 whole entry, looked up): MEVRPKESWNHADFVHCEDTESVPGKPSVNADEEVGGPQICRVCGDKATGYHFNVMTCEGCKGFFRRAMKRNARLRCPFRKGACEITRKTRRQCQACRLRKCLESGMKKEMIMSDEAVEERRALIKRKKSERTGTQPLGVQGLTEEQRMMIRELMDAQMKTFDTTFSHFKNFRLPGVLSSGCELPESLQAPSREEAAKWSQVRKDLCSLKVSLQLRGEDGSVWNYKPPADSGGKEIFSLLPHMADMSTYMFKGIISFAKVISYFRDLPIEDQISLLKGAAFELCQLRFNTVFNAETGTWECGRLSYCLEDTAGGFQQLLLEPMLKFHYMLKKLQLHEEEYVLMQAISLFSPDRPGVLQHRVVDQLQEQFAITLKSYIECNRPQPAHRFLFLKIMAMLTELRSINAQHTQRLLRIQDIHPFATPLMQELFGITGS

With `Clc1ccc(Nc2nnc(Cc3ccncc3)c3ccccc23)cc1`, the Potency entry in [1], in assay [2], in assay [3], in assay [5], in assay [6] and in assay [7] was “inactive” throughout. The Potency result in [8] and in [11] was “inactive” throughout. The Potency in [4] was 26.6 µM (active); in [9] it was 29.8 µM (active); in assay [12] it was 3.98 µM (active). The max activation in assay [10] is 1.3%.

In the case of `CC1(C)S[C@@H]2[C@H](NC(=O)C(c3ccccc3)S(=O)(=O)O)C(=O)N2[C@H]1C(=O)O` (stereo partly specified), the Potency entry in [1], in assay [2], in assay [3], in assay [4], in assay [13] and in [5] was “inactive” each time. Further, the Potency entry in assay [6], in [15], in [7], in [16], in assay [8] and in assay [17] was “inactive” throughout. Further, the Potency result in assay [9] was “inactive”. Besides, the result in assay [14] was inactive.

As for `Oc1ccc(Cl)c2cccnc12`, the Potency entry in assay [1], in assay [2], in [3], in assay [18], in assay [5] and in assay [6] was “inactive” in each case. For the same molecule, the Potency result in [15], in [7], in assay [17] and in assay [12] was “inactive” each time. The Potency in [4] was 3.76 µM (active); in assay [16] it was 6.68 µM (active); in assay [8] it was 6.68 µM (active); in assay [11], 2.51 µM (active). Also, the outcome in [14] was inactive. For the same molecule, the max activation in assay [10] is -0.0207%.

Take `CCCCCC[C@@H](O)C/C=C\CCCCCCCC(=O)O`: the Potency entry in assay [1], in assay [2], in [3], in assay [4], in assay [18] and in assay [5] was “inactive” throughout. The Potency result in [6], in assay [15], in [7], in [16], in assay [17] and in assay [9] was “inactive” in each case. Further, in assay [14], the molecule was classed as inactive.

`O=C(O)CCc1nc(-c2ccccc2)c(-c2ccccc2)o1`: the Potency entry in [1], in [2], in assay [3], in [4], in assay [19] and in assay [5] was “inactive” in each case. Further, the Potency result in assay [6], in [15], in assay [7], in assay [16], in assay [8] and in assay [11] was “inactive” in each case. For the same molecule, the Potency result in [12] was “inactive”. For the same molecule, the molecule was called inactive in assay [14]. Further, the max activation in assay [10] is -4.22%.

As to `CC(=O)c1ccc([N+](=O)[O-])cc1`, the Potency entry in assay [1], in assay [2], in [3], in assay [19], in [18] and in [5] was “inactive” in each case. In addition, the Potency entry in assay [6], in assay [20], in assay [7], in [16] and in assay [17] was “inactive” in each case.

With `Oc1cccc(Nc2ccccc2)c1`, the Potency result in assay [1], in assay [2], in [3], in [18], in [5] and in assay [6] was “inactive” each time. Moreover, the Potency entry in assay [15], in assay [20], in assay [7], in [16], in assay [8] and in assay [17] was “inactive” throughout. The Potency was 20.2 µM (active) in assay [4] and 63.8 µM (active) in assay [9]. For the same molecule, the result in assay [14] was inactive.

Values taken from PubChem BioAssay (Tox21).
